{
  "source": "PubChem BioAssay (Tox21)",
  "note": "Inconclusive results are not listed. Where a call stands in place of a potency, no number is given. The source made the active and inactive calls. Calls follow the shape of the dose curve; as a rule, active = well fitted activation curve with a large enough effect in the signal ratio in the repeat runs (not every such curve was filed as active); inconclusive = weak or mixed curves, or effect the other way; inactive = no such curve, though single readings can be large or run the other way; the % refers to the signal ratio. Potency is read from the fitted curve at half-maximal effect.",
  "data": [
    {"target": "Peroxisome proliferator-activated receptor gamma (Homo sapiens) (UniProt P37231)", "sequence (P37231 whole entry, looked up)": "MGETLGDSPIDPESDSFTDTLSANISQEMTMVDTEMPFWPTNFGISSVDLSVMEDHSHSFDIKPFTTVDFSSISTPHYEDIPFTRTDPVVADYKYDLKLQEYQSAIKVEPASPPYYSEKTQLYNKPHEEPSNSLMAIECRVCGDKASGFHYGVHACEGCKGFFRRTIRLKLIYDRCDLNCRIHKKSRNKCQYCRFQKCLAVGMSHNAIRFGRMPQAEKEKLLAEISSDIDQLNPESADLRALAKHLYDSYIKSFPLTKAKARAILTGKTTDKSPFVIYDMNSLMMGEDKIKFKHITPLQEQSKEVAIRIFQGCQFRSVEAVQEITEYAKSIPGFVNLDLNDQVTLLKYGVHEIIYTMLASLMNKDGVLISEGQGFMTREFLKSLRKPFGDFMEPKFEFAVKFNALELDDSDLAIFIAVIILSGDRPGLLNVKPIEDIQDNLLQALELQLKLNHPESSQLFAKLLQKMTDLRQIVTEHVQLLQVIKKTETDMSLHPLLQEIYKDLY", "test": "qHTS assay to identify small molecule agonists of the peroxisome proliferator-activated receptor gamma (PPARg) signaling pathway (AID 743094)", "conditions": "HEK293H PPARg-UAS-bla, beta-lactamase FRET ratio, 17 h; series mostly up to 57 µM", "excerpt": "U.S. Tox21 Program National Center for Advancing Translational Sciences [NCATS] NIH Chemical Genomics Center [NCGC] U.S. Environmental Protection Agency [EPA] National Institutes of Environmental Health Sciences [NIEHS] National Toxicology Program [NTP] U.S. Food and Drug Administration [FDA] Tox21 Assay Overview: The peroxisome proliferator-activated receptors (PPARs) are lipid-activated transcription factors of the nuclear receptor superfamily with three distinct subtypes namely PPAR alpha, PPAR delta (also called PPAR beta) and PPAR gamma (PPARg). All these subtypes heterodimerize with Retinoid X receptor (RXR) and these heterodimers regulate transcription of various genes. PPAR-gamma receptor (glitazone receptor) is involved in the regulation of glucose and lipid metabolism. To identify the compounds that activate PPAR-gamma signaling, GeneBLAzer PPAR gamma UAS-bla HEK293H cell line (Invitrogen, Carlsbad, CA, USA) containing a beta-lactamase reporter gene under control of the control of an upstream activator sequence (UAS) stably integrated into HEK293H cells was used to screen Tox21 compound library.\nTox21 Assay Protocol Summary: PPARg-bla cells were dispensed at 3000 cells/6uL/well in 1536-well black wall/clear bottom plates using a Multidrop Combi (Thermo Fisher Scientific, Waltham, MA) dispenser. After the assay plates were incubated at 37C and 5% CO2 for 5 h, 23 nL of compounds dissolved in DMSO, positive controls or DMSO only was transferred to the assay plate by a Pintool station (Kalypsys, San Diego, CA). The assay plates were incubated at 37C for 17 h. After 1 uL of LiveBLAzerTM B/G FRET substrate was added using a Bioraptr Flying Reagent Dispenser (FRD) workstation (Beckman Coulter, Indianapolis, IN, USA), the plates were incubated at room temperature for 1 h, and fluorescence intensity was measured by an Envision plate reader (PerkinElmer, Shelton, CT).", "values": [
      {"smiles": "N#CCCCC(C#N)CCC#N", "note": "(stereo not given)", "Potency": "inactive"},
      {"smiles": "Nc1ccc(F)cc1F", "Potency": "inactive"},
      {"smiles": "CCCC(=O)OCCC(C)C", "Potency": "inactive"},
      {"smiles": "CCOc1ccc(NC(C)=O)cc1N", "Potency": "inactive"},
      {"smiles": "CC(O)C(C)O", "note": "(stereo not given)", "Potency": "inactive"},
      {"smiles": "FC(F)(Cl)C(F)(Cl)Cl", "Potency": "inactive"},
      {"smiles": "CCCCCCCCC(=O)OCC(C)OC(=O)CCCCCCCC", "note": "(stereo not given)", "Potency": "inactive"},
      {"smiles": "O=S(=O)(O)c1cc(Cl)c(Cl)cc1Cl", "Potency": "inactive"},
      {"smiles": "CC(=O)CC/C=C(\\C)CC/C=C(\\C)CC/C=C(\\C)CCC=C(C)C", "Potency": "inactive"},
      {"smiles": "C(/C=C/C=C/Nc1ccccc1)=Nc1ccccc1", "Potency": "inactive"},
      {"smiles": "Cc1ccc2c(Cl)cc(Cl)c(O)c2n1", "Potency": "9.52 µM (active)"},
      {"smiles": "O=C1c2ccccc2C(=O)C1c1ccc2cc(S(=O)(=O)O)cc(S(=O)(=O)O)c2n1", "Potency": "inactive"},
      {"smiles": "COc1ccc(C(=O)Nc2ccccc2)cc1[N+](=O)[O-]", "Potency": "inactive"},
      {"smiles": "COc1cc(CNC(=O)CCCC/C=C/C(C)C)ccc1O", "Potency": "inactive"},
      {"smiles": "O=c1[nH]nc(-c2ccc([N+](=O)[O-])o2)o1", "Potency": "inactive"},
      {"smiles": "C/C(=C(\\CCO)SS/C(CCO)=C(\\C)N(C=O)Cc1cnc(C)nc1N)N(C=O)Cc1cnc(C)nc1N", "Potency": "inactive"},
      {"smiles": "c1ccc(CN(Cc2ccccc2)Cc2ccccc2)cc1", "Potency": "inactive"},
      {"smiles": "CC(O)CN", "note": "(stereo not given)", "Potency": "inactive"},
      {"smiles": "CC(C)(C)N", "Potency": "inactive"},
      {"smiles": "Cc1cc(C)c(C)c(O)c1", "Potency": "inactive"},
      {"smiles": "COC(=O)c1cc(Cl)ccc1[N+](=O)[O-]", "Potency": "inactive"},
      {"smiles": "CC(=O)Oc1cccc2c1C(=O)c1c(OC(C)=O)cc(C(=O)O)cc1C2=O", "Potency": "inactive"},
      {"smiles": "O=Cc1ccc(Cl)c([N+](=O)[O-])c1", "Potency": "inactive"},
      {"smiles": "CCOC(=O)CC(O)(CC(=O)OCC)C(=O)OCC", "Potency": "inactive"},
      {"smiles": "O=Cc1ccc([N+](=O)[O-])cc1", "Potency": "inactive"},
      {"smiles": "OCCCO", "Potency": "inactive"},
      {"smiles": "C=CC(=O)OCCCCCCCCCC", "Potency": "inactive"},
      {"smiles": "NC(=O)c1ccccc1", "Potency": "inactive"},
      {"smiles": "CC(C)CC(C)(C)C", "Potency": "inactive"},
      {"smiles": "Cc1ccc(NC(=O)c2ccc(CN3CCN(C)CC3)cc2)cc1Nc1nccc(-c2cccnc2)n1", "Potency": "inactive"},
      {"smiles": "CC1(C)C(=O)NC(=O)N1CO", "Potency": "inactive"},
      {"smiles": "Cc1ccccc1CCO", "Potency": "inactive"},
      {"smiles": "CCc1ccc(C(=O)C(C)CN2CCCCC2)cc1", "note": "(stereo not given)", "Potency": "inactive"},
      {"smiles": "c1ccc(CCNc2nc(-c3ccccc3)cs2)cc1", "Potency": "inactive"},
      {"smiles": "CCCCCCOC(=O)c1ccccc1", "Potency": "inactive"},
      {"smiles": "CC(Cc1ccccc1)(NC(=O)CN)c1ccccc1", "note": "(stereo not given)", "Potency": "inactive"},
      {"smiles": "CO[C@@H]1COCC[C@@H]1N[C@@H]1CC[C@@](C(=O)N2CCc3ncc(C(F)(F)F)cc3C2)(C(C)C)C1", "Potency": "inactive"},
      {"smiles": "Clc1ccccc1-c1nc(-c2ccncc2)no1", "Potency": "inactive"},
      {"smiles": "O=C(Nc1ccc2c(c1)Cc1ccccc1-2)C(F)(F)F", "Potency": "inactive"},
      {"smiles": "CC(=O)c1cccnc1", "Potency": "inactive"}
    ]}
  ]
}
